Sampled rows, rich in hits. Any-hit rate of the full collection: about 9.3%.
NPC1 prom act = qHTS Assay for NPC1 Promoter Activators; actives 2.4% (n = 320,000); Huh7 NPC1 promoter luciferase reporter, 24 h; AID 485313, 2010; Potency, µM (series often up to 9.22 µM), for the others: at the top dose activation, actives largely listed as activators; note: % of control where 0% means no effect; nearly all actives have a fitted effect of over 60% in size
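Stably transfected Huh7 (NPC1 promoter→luciferase), 1500 cells/well in Opti-MEM + 10% FBS, 2 h settle, then compound 24 h at 37 °C. Luminescence after 10 min with Amplite reagent.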
ELG1 genotox = qHTS screen for small molecules that induce genotoxicity in human embryonic kidney (HEK293T) cells expressing luciferase-tagged ELG1. actives 1.3% (n = 330,000). Potency, µM (doses to about 46 µM), for inactives: at the top dose activity change, positive = activation, most hits filed as activators. HEK293T ELG1-luciferase reporter, luminescence, 16 h; note: % of control where 0% means no effect; nearly all actives have a fitted effect of over 60% in size
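After overnight (16 hr) compound treatment at 37 °C, ELG1-luciferase HEK293T cells were lysed with ONE-Glo; luminescence quantified 30 min later at room temperature.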
ELG1 DNA repair = qHTS screen for small molecules that inhibit ELG1-dependent DNA repair in human embryonic kidney (HEK293T) cells expressing luciferase-tagged ELG1. actives 2.3% (n = 330,000). HEK293T ELG1-luciferase reporter, luminescence, 16 h; DNA damage induced by 5-fluorouridine. AID 504467, 2011. Potency, µM (highest dose often 46.1 µM), without a hit: at the top dose activity change, negative = inhibition, actives largely listed as inhibitors; note: % is set by controls: 0 for no effect and ±100 for the full control effect; nearly all actives have a fitted effect of over 55% in size
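Step one: seed 2,000 cells per well. Step two: pin-transfer compound or DMSO alongside 5-fluorouridine. Step three: incubate 16 hr, 37 °C, 5% CO2. Step four: add ONE-Glo, wait 30 min, read luminescence.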
SMN2 splice enh = qHTS Assay for Enhancers of SMN2 Splice Variant Expression. HEK293 SMN2-luciferase splicing reporter, luminescence, 30-36 h. actives 2.8% (n = 210,000). Potency, µM (highest dose often 46.1 µM), for inactives: at the top dose activity change, positive = activation, most hits filed as activators; note: % of control where 0% means no effect; nearly all actives have a fitted effect of over 55% in size
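qHTS luciferase splicing reporter: luminescence rises when SMN2 exon 7 is included in transfected HEK293 cells. Compound exposure lasted 30-36 h at 37C, with 4.5 mM final sodium butyrate as control, followed by a ONE-Glo read.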
Rab9 prom act = qHTS Assay for Rab9 Promoter Activators; Huh7 Rab9 promoter-luciferase reporter, luminescence, 24 h; Potency, µM (doses to about 9.22 µM), inactives show top-dose activation, negative = inhibition, usual class: activators; actives 2.8% (n = 320,000); AID 485297, 2010; note: % of control where 0% means no effect; nearly all actives have a fitted effect of over 60% in size
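Promoter activation is measured as luciferase luminescence in Huh7 cells stably transfected with a Rab9 promoter–luciferase construct, following 24 h compound exposure at 37 °C and 10 min reagent incubation at ambient temperature.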
FLuc counter = qHTS profiling assay for firefly luciferase inhibitor/activator using purifed enzyme and Km concentrations of substrates (counterscreen for miR-21 project); AID 588342, 2011; actives 6.9% (n = 360,000); Potency, µM (titrated, usually from 57.5 µM), inactives show at the top dose activity change, negative = inhibition, most hits filed as inhibitors; purified FLuc, Km substrates, luminescence inhibition;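 note: plate controls were vehicle for no effect and reference inhibitor for full effect; nearly all actives have a fitted effect of over 55% in size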
Target sequence (P08659 whole entry, looked up): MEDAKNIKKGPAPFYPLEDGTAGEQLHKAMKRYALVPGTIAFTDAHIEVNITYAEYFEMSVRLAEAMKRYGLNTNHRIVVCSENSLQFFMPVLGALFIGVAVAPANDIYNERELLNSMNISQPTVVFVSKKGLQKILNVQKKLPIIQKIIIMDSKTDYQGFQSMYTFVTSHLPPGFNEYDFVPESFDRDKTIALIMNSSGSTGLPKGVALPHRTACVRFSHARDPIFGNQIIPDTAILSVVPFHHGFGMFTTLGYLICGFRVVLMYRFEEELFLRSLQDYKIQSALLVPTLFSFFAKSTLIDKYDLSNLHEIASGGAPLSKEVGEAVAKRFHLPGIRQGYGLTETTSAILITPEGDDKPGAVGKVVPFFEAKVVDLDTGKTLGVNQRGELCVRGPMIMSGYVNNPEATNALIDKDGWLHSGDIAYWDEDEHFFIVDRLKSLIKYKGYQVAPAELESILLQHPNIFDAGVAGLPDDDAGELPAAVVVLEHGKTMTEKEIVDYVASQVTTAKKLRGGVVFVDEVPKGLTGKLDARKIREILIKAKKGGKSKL
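Biochemical qHTS of compounds, final roughly 60 µM downward over six points, against 10 nM purified firefly luciferase using Km concentrations of substrates (10 uM D-luciferin, 10 uM ATP) in Tris acetate pH 7.5 buffer; luminescence output.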
Starred values were filed as active, the others as inactive; ? = inconclusive; . = not tested or not shown. Calls come from the whole dose curve; as a rule, active = well fitted curve in the direction sought with a large enough effect; inconclusive = small, poorly fitted or top-dose-only effect, or another doubt; inactive = no such curve, though single readings can be large; an effect the other way counts as inactive or inconclusive. Potency is the fitted concentration of half-maximal effect.

SMILES	NPC1 prom act	ELG1 genotox	ELG1 DNA repair	SMN2 splice enh	Rab9 prom act	FLuc counter
CCOc1ccc(NC(=O)Cn2c(=O)n(CCCC(=O)NCCc3ccc(Cl)cc3)c(=O)c3ccccc32)cc1	.	.	.	.	.	-3%
Nc1cc(-c2ccc(Br)cc2)nc2cc(-c3ccccc3)nn12	-1%	-17%	?	-25%	-2%	?
CCCn1nc(NC(=O)c2ccncc2)c2cc3ccccc3nc21	1%	-3%	?	.	-13%	-13%
CCN(CCCCN1C(=O)c2ccccc2C1=O)c1ccc2c(c1)C(=O)N(C)C2=O	2%	-15%	16µM*	-21%	1%	5%
O=C(CNC(=O)c1ccccc1F)NCCc1ccc(Cl)cc1Cl	-5%	0%	9%	.	-1%	1%
COc1cc(OC)c(NC(=O)CN(C)S(=O)(=O)c2ccc(-c3ccc(=O)[nH]n3)s2)cc1Cl	0%	3%	6.5µM*	.	-10%	1%
CCCCNC(=O)/C=C/c1ccc(OC)c(Br)c1	0%	20%	-2%	-1%	-8%	?
Cc1nn(C(C)C(=O)NCCCc2ccccc2)c(=O)c2cc3occc3n12 (centres undefined)	1%	2%	-7%	13%	-1%	2%
CCc1cnc2c(c1SCC(=O)NCc1ccccc1Cl)c(=O)n(C)c(=O)n2C	.	.	.	.	.	-6%
CCC(=O)Nc1cccc(C(=O)OC)c1	-2%	0%	1%	.	-2%	1%
CC(C)N1CCc2c(sc(NC(=O)c3nc4ccccc4s3)c2C(N)=O)C1	0%	1%	1%	-9%	-1%	17µM*
COc1cc(-c2nnc(COC(=O)CSc3cc(C)c4ccccc4n3)o2)cc(OC)c1OC	-4%	12%	?	43%	0%	0%
O=C(O)c1ccc(NC(=O)c2cn(-c3ccccc3)nc2-c2ccc(F)cc2)cc1	22%	5%	?	.	?	2.7µM*
CC(=O)Nc1ccc(S(=O)(=O)N2CCC(n3cnc4cc(F)ccc43)CC2)cc1	0%	-12%	10µM*	-11%	6%	3%
O=C(O)c1ccccc1C(=O)Nc1ccc(-n2ccc(C(F)(F)F)n2)cc1	-8%	0%	-3%	.	-6%	?
Cc1ccc(SCn2nnc3ccccc3c2=O)c(C)c1	?	?	?	16µM*	2.5µM*	19µM*
O=C(N/N=C/C(Cl)=C/c1ccccc1)c1ccncc1	-2%	4%	7%	9%	11%	17µM*
COc1ccc(C(=O)NCCNc2nc3ccc(C)cc3cc2C#N)cc1	-1%	?	2%	.	-11%	0%
Brc1ccc(-c2cn3ccccc3n2)cc1	0.71µM*	?	?	.	0.4µM*	0.76µM*
CCOC(=O)C1(CCOc2ccccc2)CCN(Cc2cccc3c2OCO3)CC1	-4%	-12%	?	-44%	-16%	0%
CCCN(C(=O)CSc1nnc(-c2ccoc2C)n1N)C1CCS(=O)(=O)C1 (centres undefined)	-1%	-4%	0.65µM*	13%	-2%	10%
N=C1/C(=C\c2ccc(SCc3ccco3)o2)C(=O)N=C2SC=NN12	-1%	6%	18%	1%	22%	8.5µM*
Oc1ccc(/C=N/NC(=S)N/N=C/c2ccc(O)cc2)cc1	21%	?	28%	?	26%	0.19µM*
Cc1ccc(Nc2c(-c3ccccn3)nc3cc(C)ccn23)cc1	-15%	?	?	-75%	-16%	-11%
Cc1cccc(C)c1OCc1cc(C(=O)N2CC3C[C@@H]4CC2C[C@H](C3)C4)no1	2µM*	2%	?	.	1.6µM*	?
SMILES	NPC1 prom act	ELG1 genotox	ELG1 DNA repair	SMN2 splice enh	Rab9 prom act	FLuc counter
CC(=O)Nc1ccc(S(=O)(=O)NCC(CCC(=O)O)C(F)(F)F)cc1 (centres undefined)	-5%	-14%	14%	8%	1%	2%
Cc1cccc(-c2ocnc2C(=O)Nc2ccccc2NC(=O)c2ccccn2)c1	-1%	-16%	-5%	.	0%	13µM*
O=C(OCn1ncc(Cl)c(Cl)c1=O)c1cccc(C(F)(F)F)c1	-33%	-16%	?	-101%	-44%	0%
CCOc1ccc(N=c2oc3cc(O)ccc3cc2C(=O)NCC2CCCO2)cc1 (centres undefined)	0%	13%	2.1µM*	-5%	-6%	0%
COc1ccc(NC(=O)c2ccc(OCC3CCCO3)cc2)cc1OC (centres undefined)	-1%	10%	0%	.	17%	15µM*
O=C(COC(=O)c1ccc(O)cc1)NC(c1ccccc1)c1ccccc1	.	0%	-44%	.	.	.
CCNC(=S)N=Nc1c(O)[nH]c2ccc(C(C)C)cc12	-5%	-6%	?	-31%	-16%	-1%
Cc1ccc(NC(=O)O/N=C/c2c(C)nn(C(C)(C)C)c2C)cc1Cl	-35%	-12%	?	.	-44%	0.13µM*
CC(C)c1cc(C(=O)NNC(=S)NCc2ccco2)c(O)c(C(C)C)c1	-1%	-6%	18µM*	-40%	3%	1%
CCNC(=S)Nc1cccc(NC(=O)c2ccccc2O)c1	4%	0%	0%	.	8%	?
c1ccc2c(c1)ncn2CCCOc1ccc2c(c1)CCC2	16%	23%	-2%	-29%	0%	15µM*
Cc1ccccc1C(=O)Nc1ccc(-c2nc3ccc(C(=O)c4ccccc4)cc3[nH]2)cc1	2%	-14%	?	-22%	-3%	?
Nc1nc(SCC(=O)NCCO)nc2sc3c(c12)CCCC3	6%	11%	?	10%	-2%	17µM*
CC(=O)c1ccc(NC(=O)CCc2c(C)nc3cc(-c4ccc(Cl)cc4)nn3c2C)cc1	.	.	.	-21%	.	17µM*
CCOc1ccc(N(CC(=O)NCCSCc2ccc(C)cc2)S(C)(=O)=O)cc1	-1%	0%	-11%	.	-2%	-7%
Cc1ccc(S(=O)(=O)NC(CCc2ccccc2)CC(=O)C(C)(C)C)cc1 (centres undefined)	-5%	-1%	-4%	-47%	-8%	-1%
